Our source for the growth values is PubChem BioAssay (NCI).

Among the test systems are HCT-15 colon; HT29 colon; SNB-75 CNS; SNB-19 CNS; U251 CNS; PC-3 prostate; SK-MEL-5 melanoma; UACC-62 melanoma; LOX IMVI melanoma; SK-MEL-28 melanoma; SK-MEL-2 melanoma; EKVX NSCLC; SN12C renal; UO-31 renal; TK-10 renal; ACHN renal; CAKI-1 renal; A498 renal; CCRF-CEM leukemia; MOLT-4 leukemia.
Assay in all cases: NCI-60 one-dose screen, 48 h (100 = growth as untreated, 0 = no growth, -100 = all killed)
Common to all, as to conditions: 10 µM unless noted

Compounds without any hit were thinned out: in the full panel of roughly 83,000, 20% have a hit.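 How to read the values: 0–100, growth inhibition (40 = 60% inhibited); 0, no net growth; -100 to 0, cell death (-40 = 40% of starting cells died; -100 = all dead).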 A number with no mark means an inactive call. Activity calls are given as the source filed them. Rule for the calls: active = growth percent below 10; inactive = the rest.

Turning to `CCN=C1C=CC(=C(c2ccc(N(C)C)cc2)c2ccc(N(C)C)cc2)c2ccccc21`, the growth in the assay with HCT-15 colon is -7.99% (active); in the assay on HT29 colon, -18.7% (active); in the assay on SNB-75 CNS, -17.3% (active); with SNB-19 CNS it was 14.8%; in the assay on U251 CNS it was -3.23% (active); with PC-3 prostate, -4.82% (active). The growth in the assay on SK-MEL-5 melanoma is -95.5% (active); with UACC-62 melanoma it was -38% (active); in the assay with LOX IMVI melanoma it was -10.8% (active); in the assay with SK-MEL-28 melanoma, -18.5% (active); in the assay with SK-MEL-2 melanoma, -39.5% (active); with EKVX NSCLC, -6.63% (active). Besides, the growth is -22.2% (active) with SN12C renal; -42.9% (active) with UO-31 renal; -3.47% (active) in the assay with TK-10 renal; -9.84% (active) in the assay with ACHN renal; 0.419% (active) with CAKI-1 renal; 13.3% in the assay on A498 renal. For the same compound, the growth in the assay on CCRF-CEM leukemia is 9.37% (active); with MOLT-4 leukemia, 9.89% (active).
As to `Cc1ccc(-c2cc(C(=O)N3N=C(c4ccc(N)cc4)CC3c3ccc(Cl)cc3)c3ccccc3n2)cc1` (stereo not given), the growth was 30.2% in the assay on HCT-15 colon; -1.84% (active) in the assay on HT29 colon; -4.36% (active) with SNB-75 CNS; 42.1% with SNB-19 CNS; 22.5% with U251 CNS; 15.4% in the assay on PC-3 prostate. For the same compound, the growth was 12.4% in the assay with SK-MEL-5 melanoma; 39.2% in the assay on UACC-62 melanoma; 37.2% with LOX IMVI melanoma; 72.6% in the assay on SK-MEL-28 melanoma; 2.76% (active) with SK-MEL-2 melanoma; 44.5% with EKVX NSCLC. Besides, the growth was 48.8% in the assay on SN12C renal; 42.9% in the assay with UO-31 renal; 24.5% in the assay on TK-10 renal; 51.7% in the assay on ACHN renal; 24% in the assay on CAKI-1 renal; 0.316% (active) with A498 renal. Also, the growth in the assay on CCRF-CEM leukemia was 12.8%; in the assay with MOLT-4 leukemia it was 25.2%.
Consider `COc1ccc(C2=NN(C(=O)c3cc(OC)c(OC)c(OC)c3)C(c3ccc(N(C)C)cc3)C2)cc1` (stereo not given), for which the growth with HCT-15 colon is 10.6%; with HT29 colon it was 19.1%; in the assay on SNB-75 CNS it was 18.1%; with SNB-19 CNS it was 37.6%; in the assay with U251 CNS, 15.6%; in the assay on PC-3 prostate, 20.6%. Besides, the growth was 5.24% (active) in the assay on SK-MEL-5 melanoma; 15.6% in the assay with UACC-62 melanoma; 28.9% with LOX IMVI melanoma; 56.3% in the assay on SK-MEL-28 melanoma; 66.5% with SK-MEL-2 melanoma; 35.6% in the assay on EKVX NSCLC. In addition, the growth with SN12C renal was 31.3%; with UO-31 renal it was 19.4%; with TK-10 renal it was 56.5%; in the assay with ACHN renal, 25.8%; in the assay on CAKI-1 renal, 39.1%; with A498 renal, -1.92% (active). Moreover, the growth is 26.7% with CCRF-CEM leukemia and 18.9% with MOLT-4 leukemia.
For the compound `CN1CCN(c2ccc3c(c2)nc(NNC(=O)c2cnccn2)c2cccn23)CC1`, the growth in the assay with HCT-15 colon is 23.9%; in the assay on HT29 colon, 28.6%; in the assay with SNB-75 CNS it was 66.7%; in the assay on SNB-19 CNS, 34.9%; in the assay with U251 CNS it was 32.2%; with PC-3 prostate, 47.3%. For the same compound, the growth with SK-MEL-5 melanoma was 31.2%; in the assay with UACC-62 melanoma, 12.9%; in the assay on LOX IMVI melanoma it was 10.3%; with SK-MEL-28 melanoma, 24.8%; in the assay on SK-MEL-2 melanoma it was 64.8%; in the assay with EKVX NSCLC, 30.1%. Moreover, the growth was 27.6% with SN12C renal; 3.3% (active) with UO-31 renal; 44.8% in the assay with TK-10 renal; 8.28% (active) with ACHN renal; 22.5% in the assay with CAKI-1 renal; 31.4% with A498 renal. Moreover, the growth is 11.4% in the assay on CCRF-CEM leukemia and 13.9% with MOLT-4 leukemia.
For the compound `Cc1ccc(-c2nc(C#N)c(S(=O)(=O)NCCO)o2)cc1`, the growth was 41.8% in the assay with HCT-15 colon; 24.2% with HT29 colon; 105% with SNB-75 CNS; 88.3% with SNB-19 CNS; 74% in the assay on U251 CNS; 61.7% in the assay with PC-3 prostate. The growth was 75% with SK-MEL-5 melanoma; 60.3% in the assay with UACC-62 melanoma; 46.4% in the assay with LOX IMVI melanoma; 70.7% in the assay on SK-MEL-28 melanoma; 64.9% in the assay with SK-MEL-2 melanoma; 104% with EKVX NSCLC. In addition, the growth is 81.2% in the assay with SN12C renal; 62.1% in the assay with UO-31 renal; 65.7% in the assay with TK-10 renal; 67.7% in the assay with ACHN renal; 71% in the assay on CAKI-1 renal; 108% with A498 renal. The growth is -17.5% (active) in the assay on CCRF-CEM leukemia and 19.8% with MOLT-4 leukemia.
Take `CN1CCN(Cc2cc(NC(=O)c3cccc(C#Cc4cccc5[nH]nc(N)c45)c3)cc(C(F)(F)F)c2)CC1`: the growth with HCT-15 colon was 10.8%; in the assay with HT29 colon it was -15.8% (active); in the assay with SNB-75 CNS it was 22.9%; in the assay on SNB-19 CNS, 52.1%; in the assay with U251 CNS, 22.2%; in the assay with PC-3 prostate, 27.4%. For the same compound, the growth with SK-MEL-5 melanoma was -5.74% (active); in the assay with UACC-62 melanoma, 12.1%; in the assay on LOX IMVI melanoma, -90.1% (active); in the assay with SK-MEL-28 melanoma, -60.5% (active); in the assay with SK-MEL-2 melanoma, 17.8%; with EKVX NSCLC it was 46%. In addition, the growth in the assay on SN12C renal is 19.3%; with UO-31 renal, -17% (active); in the assay with TK-10 renal it was 61.4%; in the assay with ACHN renal, 4.75% (active); with CAKI-1 renal, 70.8%; in the assay on A498 renal, 42.6%. The growth with CCRF-CEM leukemia is -8.44% (active); with MOLT-4 leukemia, -35.2% (active).
Take `CCOC(=O)c1c(C)nn(CC(O)c2ccccc2)c1NC(=O)Nc1cccc(F)c1` (stereo not given): the growth in the assay with HCT-15 colon was 85.2%; in the assay with HT29 colon it was 96%; in the assay on SNB-75 CNS, 77.3%; in the assay on SNB-19 CNS, 94.8%; in the assay on U251 CNS it was 93.4%; in the assay with PC-3 prostate, 76.8%. Besides, the growth in the assay with SK-MEL-5 melanoma is 94.7%; in the assay with UACC-62 melanoma it was 77.2%; in the assay with LOX IMVI melanoma, 95%; in the assay with SK-MEL-28 melanoma it was 104%; in the assay with SK-MEL-2 melanoma, 90.9%; in the assay with EKVX NSCLC, 91.2%. Besides, the growth is 84.1% with SN12C renal; 74.8% in the assay with UO-31 renal; 110% in the assay with TK-10 renal; 89.7% with ACHN renal; 83.4% in the assay on CAKI-1 renal; 70.9% in the assay with A498 renal. Moreover, the results for the growth in the assay on CCRF-CEM leukemia and with MOLT-4 leukemia were 89.3% and 88.7%, respectively.
Turning to `Cc1cc(C(=O)Nc2cc(Nc3ncccc3-c3ncnc4nc[nH]c34)ccc2F)cc(C(F)(F)F)c1`, the growth in the assay with HCT-15 colon is 60.1%; in the assay with HT29 colon, 20.8%; in the assay on SNB-75 CNS, 59.4%; with SNB-19 CNS, 74.4%; with U251 CNS, 57.3%; with PC-3 prostate it was 72.2%. In addition, the growth is 29.2% in the assay with SK-MEL-5 melanoma; -2.36% (active) with UACC-62 melanoma; 1.22% (active) with LOX IMVI melanoma; 10.3% in the assay on SK-MEL-28 melanoma; 6.72% (active) in the assay with SK-MEL-2 melanoma; 67.1% with EKVX NSCLC. The growth in the assay on SN12C renal is 55.7%; with UO-31 renal, 94.1%; with TK-10 renal, 68%; in the assay on ACHN renal, 45.1%; in the assay with CAKI-1 renal it was 15.4%; in the assay on A498 renal, -26.9% (active). Besides, the growth with CCRF-CEM leukemia is 62.3%; in the assay with MOLT-4 leukemia it was 47.2%.
